Consider 22 molecules from PubChem BioAssay (NCATS).

Assay [1] deals with Rap guanine nucleotide exchange factor 3 (Homo sapiens) (UniProt O95398). Put plainly: Confirmatory qHTS for antagonist of cAMP-regulated guanine nucleotide exchange factor 3 (EPAC1) (AID 1645880). Note: nearly all actives have a fitted effect of over 55% in size. Note: potency is the fitted concentration of half-maximal effect. In a few lines:
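Nucleotide exchange uses 100 nM EPAC1, 250 nM RAP1B-BODIPY-GDP and 50 uM GDP, with compounds in a concentration-titration series. After 5 min at room temperature, fluorescence (480 nm ex/540 nm em) is read every 5 min for 30 min. Data are normalized to control ATA and DMSO.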

The target is the same in assay [2]. Put plainly: Confirmatory qHTS for agonist of cAMP-regulated guanine nucleotide exchange factor 3 (EPAC1) (AID 1645881).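 For activation: EPAC1 catalysed release of BODIPY-GDP from Rap1B seen as fluorescence loss; 100% = effect of cAMP agonist control.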 Note: nearly all actives have a fitted effect of over 75% in size. Note: potency is the fitted concentration of half-maximal effect. A general note: Quantitative high-throughput screening tests each substance at several concentrations.
Assay [3] addresses Rap guanine nucleotide exchange factor 4 (Homo sapiens) (UniProt Q8WZA2). As to the kind of experiment: Confirmatory qHTS for agonist of cAMP-regulated guanine nucleotide exchange factor 4 (EPAC2) (AID 1645884). For activation: % is set by controls: 0 for no effect and ±100 for the full control effect.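 Note: nucleotide exchange releases bodipy-GDP from Rap1 and this lowers its fluorescence; nearly all actives have a fitted effect of over 65% in size.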 Note: potency is the fitted concentration of half-maximal effect.
For assay [4] the target is unchanged. As to the kind of experiment: Confirmatory qHTS for antagonist of cAMP-regulated guanine nucleotide exchange factor 4 (EPAC2) (AID 1645885). For activity change, negative = inhibition: % is set by controls: 0 for no effect and ±100 for the full control effect. Note: nearly all actives have a fitted effect of over 25% in size. Note: potency is the fitted concentration of half-maximal effect.
Assay [5] deals with Rap guanine nucleotide exchange factor 3 (Homo sapiens) (UniProt O95398). As to the kind of experiment: Counterscreen qHTS for antagonist of cAMP-regulated guanine nucleotide exchange factor 3 (EPAC1) (AID 1645888).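 Note: fluorescence loss as bound BODIPY-GDP is released from Rap1B; % of control where 0% means no effect.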 In a few lines:
(§1)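 Rap1B-BODIPY-GDP 250 nM + GDP 50 uM; cpds 7-pt, final 9.74 nM–152 uM (activator mode) or from 7.32 nM upwards (inhibitor mode); RT; FI 480/540 nm at 5 and 30 min, then ± cAMP, reread.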
For orientation: A counterscreen serves to expose hits that act by an unwanted route or on another target.

The target is the same in assay [6]. As to the kind of experiment: Counterscreen qHTS for agonist of cAMP-regulated guanine nucleotide exchange factor 3 (EPAC1) (AID 1645889). For activation: % of control where 0% means no effect. Note: nearly all actives have a fitted effect of over 40% in size. Note: potency is the fitted concentration of half-maximal effect. In a few lines:
as §1

Results filed as inconclusive are left out. A number with no mark means an inactive call. Active and inactive are the calls of the source. Calls come from the whole dose curve; as a rule, active = well fitted curve in the direction sought with a large enough effect; inconclusive = small, poorly fitted or top-dose-only effect, or another doubt; inactive = no such curve, though single readings can be large; an effect the other way counts as inactive or inconclusive.

Rap guanine nucleotide exchange factor 4 (Homo sapiens), sequence (Q8WZA2 whole entry, looked up): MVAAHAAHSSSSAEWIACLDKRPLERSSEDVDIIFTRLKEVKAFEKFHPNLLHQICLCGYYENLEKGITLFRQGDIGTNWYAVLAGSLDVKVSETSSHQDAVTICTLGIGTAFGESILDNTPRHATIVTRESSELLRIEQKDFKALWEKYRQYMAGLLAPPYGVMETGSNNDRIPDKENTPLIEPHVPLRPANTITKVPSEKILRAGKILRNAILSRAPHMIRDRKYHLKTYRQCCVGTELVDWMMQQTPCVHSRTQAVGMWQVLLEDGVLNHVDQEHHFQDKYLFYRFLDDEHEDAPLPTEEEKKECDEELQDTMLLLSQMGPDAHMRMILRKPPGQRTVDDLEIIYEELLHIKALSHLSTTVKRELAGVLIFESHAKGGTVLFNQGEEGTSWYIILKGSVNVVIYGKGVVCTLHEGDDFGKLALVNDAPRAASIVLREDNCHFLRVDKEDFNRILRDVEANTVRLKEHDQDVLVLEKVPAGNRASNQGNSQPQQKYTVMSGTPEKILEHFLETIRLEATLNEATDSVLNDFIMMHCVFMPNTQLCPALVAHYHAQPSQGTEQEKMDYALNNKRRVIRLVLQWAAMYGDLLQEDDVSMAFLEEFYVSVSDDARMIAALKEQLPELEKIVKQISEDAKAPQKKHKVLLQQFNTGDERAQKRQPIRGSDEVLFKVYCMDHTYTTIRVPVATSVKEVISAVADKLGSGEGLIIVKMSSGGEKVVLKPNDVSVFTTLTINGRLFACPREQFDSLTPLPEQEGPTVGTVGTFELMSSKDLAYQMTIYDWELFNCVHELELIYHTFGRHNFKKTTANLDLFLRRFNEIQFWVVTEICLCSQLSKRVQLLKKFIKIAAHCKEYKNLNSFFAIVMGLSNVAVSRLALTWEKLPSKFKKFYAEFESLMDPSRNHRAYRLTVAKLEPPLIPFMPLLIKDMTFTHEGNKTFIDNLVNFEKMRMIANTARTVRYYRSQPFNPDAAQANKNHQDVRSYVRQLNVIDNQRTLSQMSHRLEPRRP
Rap guanine nucleotide exchange factor 3 (Homo sapiens), sequence (O95398 whole entry, looked up): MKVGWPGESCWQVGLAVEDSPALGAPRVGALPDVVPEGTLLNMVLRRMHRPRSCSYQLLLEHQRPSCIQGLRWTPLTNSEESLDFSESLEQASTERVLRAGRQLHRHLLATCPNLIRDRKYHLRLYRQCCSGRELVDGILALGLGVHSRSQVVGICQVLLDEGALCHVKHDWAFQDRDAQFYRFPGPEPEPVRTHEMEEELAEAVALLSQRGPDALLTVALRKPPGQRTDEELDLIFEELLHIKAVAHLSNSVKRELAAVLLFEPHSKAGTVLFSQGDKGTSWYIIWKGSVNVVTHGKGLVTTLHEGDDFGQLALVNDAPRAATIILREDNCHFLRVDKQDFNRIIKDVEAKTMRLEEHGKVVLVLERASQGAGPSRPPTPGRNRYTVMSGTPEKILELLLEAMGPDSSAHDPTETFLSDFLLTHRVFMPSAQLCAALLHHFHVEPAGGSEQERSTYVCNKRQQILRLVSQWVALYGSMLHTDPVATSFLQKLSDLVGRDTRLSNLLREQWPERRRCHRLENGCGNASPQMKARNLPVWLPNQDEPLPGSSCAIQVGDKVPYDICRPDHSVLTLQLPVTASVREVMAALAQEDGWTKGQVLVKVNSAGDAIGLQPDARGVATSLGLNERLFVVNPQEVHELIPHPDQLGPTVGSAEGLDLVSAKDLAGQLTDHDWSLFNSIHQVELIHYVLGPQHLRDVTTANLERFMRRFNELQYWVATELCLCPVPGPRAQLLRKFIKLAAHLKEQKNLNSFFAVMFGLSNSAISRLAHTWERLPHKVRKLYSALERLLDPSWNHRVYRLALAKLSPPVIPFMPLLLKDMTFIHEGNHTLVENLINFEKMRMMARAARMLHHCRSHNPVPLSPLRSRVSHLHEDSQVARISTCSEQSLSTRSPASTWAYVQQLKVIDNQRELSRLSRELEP

Consider `COc1cc(OC)c(CNC2CCCCCC2)cc1Br`, for which the Potency entry in assay [1], in assay [2], in assay [3], in assay [4], in assay [5] and in assay [6] was “inactive” throughout.

As to `CCCC(=O)N1c2nc(C(C)C)nn2C2(CCCCC2)[C@@H]2CCCC[C@@H]21`, the Potency entry in assay [1], in assay [2], in assay [3], in assay [4], in assay [5] and in assay [6] was “inactive” in each case.

Regarding `CC1CCCCC1Nc1nc2ccc(Cl)cc2n2cnnc12` (configuration not stated), the Potency result in assay [1], in assay [2], in assay [3], in assay [4], in assay [5] and in assay [6] was “inactive” throughout.

Turning to `Cn1c(Cc2cccs2)nnc1SCc1nc2ccccc2[nH]1`, the Potency entry in assay [1], in assay [2] and in assay [4] was “inactive” in each case. Besides, the activation is 2.48% [at 17.1 µM, percent relative to cAMP agonist control] in assay [3] and 30.7% [at 30.8 µM] in assay [6]. In addition, the activity change, negative = inhibition in assay [5] is -1.2% [at 30.8 µM].

In the case of `CCOc1cc(/C=N/Nc2nc(-c3cccs3)c(NC(C)=O)s2)ccc1O`, the Potency result in assay [1], in assay [2], in assay [3], in assay [4], in assay [5] and in assay [6] was “inactive” in each case.

As to `CCCCOC(=O)CSc1nnc(-c2ccc(Cl)cc2Cl)o1`, the Potency result in assay [1], in assay [2] and in assay [4] was “inactive” throughout. Further, the activation is 5.42% [at 17.1 µM, percent relative to cAMP agonist control] in assay [3] and 14.1% [at 30.8 µM] in assay [6]. In assay [5], the activity change, negative = inhibition is -4.49% [at 30.8 µM].

On to `CCN(CC)c1ccc2oc(=O)c(C)nc2c1`, for which the Potency entry in assay [1] and in assay [5] was “inactive” throughout. Moreover, the Potency in assay [2] is 100 µM (active); in assay [3], 100 µM (active); in assay [4], 75.7 µM (active); in assay [6], 39.8 µM (active).

`O=C1/C(=C/c2ccc(F)cc2)SC(=S)N1NS(=O)(=O)c1ccccc1`: the Potency in assay [1] was 16.9 µM (active). Besides, the Potency entry in assay [2], in assay [3], in assay [4], in assay [5] and in assay [6] was “inactive” each time.

As for `CC1(C)CC(=O)C2=C(C1)c1c(ccc3ccccc13)NC2c1cc([N+](=O)[O-])cc([N+](=O)[O-])c1O` (configuration not stated), the figures for the Potency in assay [1] and in assay [4] were 9.53 µM (active) and 26.9 µM (active), respectively. Also, the Potency entry in assay [2], in assay [3], in assay [5] and in assay [6] was “inactive” each time.

Regarding `COc1ccc(C(C#N)=Cc2cccc(OC)c2OC)cc1`, the Potency entry in assay [1], in assay [2], in assay [3], in assay [5] and in assay [6] was “inactive” in each case. Further, in assay [4], the Potency is 16.9 µM (active).

Turning to `CC1=CC=CC2=NC(=O)CC(C)(C(=O)N(CC(=O)NC(C)C)C3CCCC3)N12` (configuration not stated), the Potency entry in assay [1], in assay [2] and in assay [4] was “inactive” in each case. Besides, the activation in assay [3] was 3.39% [at 17.1 µM, percent relative to cAMP agonist control]; in assay [6], 26.5% [at 30.8 µM]. The activity change, negative = inhibition in assay [5] is -13.5% [at 30.8 µM].

Regarding `Cc1ccc(N(Cc2cccs2)C(=O)c2ccccc2[N+](=O)[O-])cc1`, the Potency result in assay [1], in assay [2], in assay [3], in assay [4], in assay [5] and in assay [6] was “inactive” in each case.

Take `NS(=O)(=O)c1ccc(NC(=O)Cc2c(F)cccc2Cl)cc1`: the Potency entry in assay [1], in assay [2], in assay [3], in assay [4], in assay [5] and in assay [6] was “inactive” each time.

On to `Cc1ccccc1S(=O)(=O)N1C(c2ccc(Cl)c(Cl)c2)CC=C(C(=O)O)C1c1cccc(Br)c1` (configuration not stated), for which the Potency in assay [1] was 75.7 µM (active). Moreover, the Potency result in assay [2], in assay [3], in assay [4], in assay [5] and in assay [6] was “inactive” each time.

For the molecule `CCOc1cc(/C=C2\C(=N)N3N=C(S(=O)(=O)CC)SC3=NC2=O)ccc1OC(=O)c1ccco1`, the Potency in assay [1] was 30.1 µM (active). Also, the Potency entry in assay [2], in assay [3], in assay [4], in assay [5] and in assay [6] was “inactive” in each case.

For the molecule `Cn1c(N)c(C(=O)COC(=O)COc2ccccc2C#N)c(=O)n(C)c1=O`, the Potency result in assay [1], in assay [2] and in assay [4] was “inactive” throughout. For the same molecule, the activation in assay [3] is 1.14% [at 17.1 µM, percent relative to cAMP agonist control]; in assay [6], 3.75% [at 30.8 µM]. The activity change, negative = inhibition in assay [5] was 3.67% [at 30.8 µM].

In the case of `O=C(COC(=O)c1cccc(-n2cnnn2)c1)c1ccc(F)cc1`, the Potency result in assay [1], in assay [2] and in assay [4] was “inactive” in each case. For the same molecule, the activation in assay [3] is 8.21% [at 17.1 µM, percent relative to cAMP agonist control]; in assay [6], 4.41% [at 30.8 µM]. In assay [5], the activity change, negative = inhibition was -3.01% [at 30.8 µM].

Take `COc1ccc(CNc2cccnc2)c(OC)c1OC`: the Potency entry in assay [1], in assay [2] and in assay [4] was “inactive” each time. The activation was -6.76% [at 17.1 µM, percent relative to cAMP agonist control] in assay [3] and 15.5% [at 30.8 µM] in assay [6]. Also, the activity change, negative = inhibition in assay [5] was -16% [at 30.8 µM].

In the case of `CC1CC1C(=O)OCC(=O)NNC(=O)COc1ccc(Br)cc1` (configuration not stated), the Potency entry in assay [1], in assay [2] and in assay [4] was “inactive” in each case. In addition, the activation in assay [3] is 2.41% [at 17.1 µM, percent relative to cAMP agonist control]; in assay [6] it was 28.1% [at 30.8 µM]. Further, in assay [5], the activity change, negative = inhibition was 26.9% [at 30.8 µM].

On to `O=C1Nc2c(Cl)cc(Cl)cc2C1=O`, for which the Potency entry in assay [1], in assay [2], in assay [3], in assay [4] and in assay [5] was “inactive” throughout. Moreover, the Potency in assay [6] was 31.6 µM (active).

With `CC1(C)CC(=O)c2sc(N3CCCCC3)nc2C1`, the Potency entry in assay [1], in assay [2], in assay [3], in assay [5] and in assay [6] was “inactive” each time. Further, the Potency in assay [4] is 75.7 µM (active).

On to `CCOC(=O)c1ccccc1NC(=O)CSc1nccn1Cc1ccco1`, for which the Potency entry in assay [1], in assay [2], in assay [3], in assay [4], in assay [5] and in assay [6] was “inactive” in each case.
